High-throughput results (PubChem BioAssay)
RPL19A TOR yeast = modulators of TOR pathway RPL19A-GFP in S. cerevisiae; S. cerevisiae RPL19A-GFP strain, flow cytometry, 3 h; hits give low values; percent response vs DMSO, % at 10 µM; hit rate 0.3% among 330,000;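 active = percent response vs DMSO below 50%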;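 note: median channel GFP fluorescence of the barcoded RPL19A-GFP strain; ratio of sample median GFP to plate DMSO average so 100% = DMSO; lower means less RPL19A-GFP as with rapamycin TOR inhibition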
Efflux pump mplx = inhibitors of Candida antifungal efflux pumps expressed in yeast; AID 485275; inhibition, % at 10 µM; hit rate 0.44% among 330,000; S. cerevisiae Candida pump triplex, Nile Red efflux;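 active = plate passing quality check with inhibition over a set limit, or well fluorescence over plate mean plus 4 SD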;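 note: Nile Red retained in pooled yeast measured as flow cytometry median fluorescence; 0% = buffer negative control and 100% = Enniatin B positive control; higher means more Nile Red kept so more efflux inhibition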
AGP1 TOR yeast = alters AGP1-GFP fluorescence in TOR pathway yeast screen | hit rate 0.02% among 320,000 | GFP response vs DMSO, % at 10 µM | S. cerevisiae AGP1-GFP multiplex flow cytometry, 3 h; GFP as percent of DMSO wells;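 active = GFP response relative to DMSO above a set limit, near screen average plus 3 SD, cut at about 150% in these data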;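 note: median GFP channel fluorescence of the gated AGP1 strain per well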
LAP4 TOR yeast = modulators of TOR pathway LAP4-GFP in S. cerevisiae; S. cerevisiae LAP4-GFP multiplex, flow cytometry GFP, 3 h; median GFP as percent of DMSO wells; AID 2023; GFP response vs DMSO, % at 10 µM; hit rate 0.34% among 320,000;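 active = GFP response vs DMSO above a set limit, about the screen mean plus 3 SD, cut at about 150% in these data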
CIT2 TOR yeast = alters CIT2-GFP fluorescence in TOR pathway yeast screen | GFP response vs DMSO, % at 10 µM | S. cerevisiae CIT2-GFP strain, flow cytometry, 3 h; 100 means same as DMSO wells | hit rate 0.065% among 320,000 | AID 2029;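 active = GFP response relative to DMSO above a set limit, near the screen mean plus 3 SD, cut at about 150% in these data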;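 note: ratio of well median GFP fluorescence to mean of DMSO wells on the plate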
MEP2 TOR yeast = yeast TOR pathway MEP2-GFP modulation; S. cerevisiae MEP2-GFP strain, flow cytometry GFP, 3 h; 100% = DMSO control level; GFP response vs DMSO, % at 10 µM; hit rate 0.51% among 330,000; AID 2016;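 active = GFP response versus DMSO above a set limit, roughly screen mean plus 3 SD, cut at about 180% in these data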;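 note: median GFP fluorescence of the barcode-gated MEP2-GFP cells per well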
LAP4 cherry2 = yeast LAP4-GFP modulation, second cherry pick; shares compounds with LAP4 TOR yeast; S. cerevisiae LAP4-GFP strain, flow cytometry GFP, 3 h; GFP response vs DMSO, % at 10 µM; hit rate 20% among 590;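 active = GFP signal as percent of the solvent control above about 150%, meaning raised reporter expression, limit read from the data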;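 note: ratio of well median GFP fluorescence to plate DMSO mean so 100% = DMSO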
MEP2 cherry2 = reconfirmed MEP2-GFP TOR pathway modulator in yeast. shares compounds with LAP4 TOR yeast. S. cerevisiae MEP2-GFP strain, flow cytometry GFP, 3 h. GFP response vs DMSO, % at 10 µM. hit rate 10% among 590. AID 2622;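 active = GFP signal above 150% of the solvent control wells, that is a rise of more than half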;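 note: median channel GFP fluorescence of all gated yeast cells per well; ratio of median GFP to plate DMSO average so 100% = DMSO level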
RPL19A GFP CP2 = second confirmation of modulators of TOR reporter RPL19A-GFP in yeast. shares compounds with LAP4 TOR yeast. S. cerevisiae RPL19A-GFP strain, flow cytometry GFP, 3 h; hits give low values; 100% means same as DMSO wells. GFP response vs DMSO, % at 10 µM. hit rate 3% among 590. AID 2623;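 active = under 65% GFP response relative to DMSO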;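 note: median GFP channel fluorescence per well over the all cells gate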
CIT2 GFP CP2 = reconfirmed modulator of CIT2-GFP TOR reporter in yeast | shares compounds with LAP4 TOR yeast | GFP response vs DMSO, % at 10 µM | S. cerevisiae CIT2-GFP strain, flow cytometry GFP, 3 h; DMSO control wells read 100% | AID 2624 | hit rate 8% among 590;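 active = GFP response vs DMSO above about 150%, limit read from the data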;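 note: median green fluorescence per well over all gated yeast cells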
AGP1-GFP pick2 = reconfirmed modulator of AGP1-GFP TOR reporter in yeast; shares compounds with LAP4 TOR yeast; S. cerevisiae AGP1-GFP strain, flow cytometry GFP, 3 h; percent response vs DMSO, % at 10 µM; 590 tested, under 10 active; AID 2643;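 active = over 150 percent of DMSO response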;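 note: median GFP channel fluorescence over all cells without mother daughter split; sample median GFP divided by mean DMSO control so 100% equals DMSO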
Yeast autofluor = compound is autofluorescent in yeast s288c cells. shares compounds with LAP4 TOR yeast. S. cerevisiae s288c, 520 nm autofluorescence, flow cytometry, 3 h; hits give high values; zero means same as solvent-only cells. fluorescence change (kMESF span) at 33 µM. 610 tested, under 10 active. AID 2757;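 active = fluorescence span over the dose series, or activity score, above about 33, limit read from the data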
s288c autofl DR = counter-screen for autofluorescence of TOR hits in yeast s288c; shares compounds with LAP4 TOR yeast; S. cerevisiae s288c parental, compound autofluorescence, flow cytometry, 3 h; fluorescence change (span) at 33 µM; 110 tested, under 10 active;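 active = fluorescence change span, or the activity score built from it, above 25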
TORC1 bypass = stops wildtype yeast growth while TORC1 bypass cells still grow | shares compounds with LAP4 TOR yeast | S. cerevisiae BY4741 spot growth rating, 48-72 h; hits give low values | growth rating (0-3) at 30 µM | 120 tested, under 10 active;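 active = growth rating at most 1 for wild type yeast while the TORC1 bypass strain still grows fully, rated 3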
* marks the source's active call; other numbers are inactive results. Sampled rows, rich in hits. Any-hit rate of the full collection: about 1.3%.

Results for O=[N+]([O-])c1cccc(-c2cn3nc(-c4ccccc4)c(-c4ccccc4)nc3n2)c1 ?
RPL19A TOR yeast: 103; Efflux pump mplx: 0; AGP1 TOR yeast: 98; LAP4 TOR yeast: 103; CIT2 TOR yeast: 103; MEP2 TOR yeast: 107

How did C[C@H](CO)N1C[C@H](C)[C@@H](CN(C)S(C)(=O)=O)Oc2ccc(NS(=O)(=O)c3cn(C)cn3)cc2C1=O do in these assays?
RPL19A TOR yeast: inconclusive; Efflux pump mplx: 0; AGP1 TOR yeast: inconclusive; LAP4 TOR yeast: inconclusive; CIT2 TOR yeast: inconclusive; MEP2 TOR yeast: inconclusive

How did CCCOc1ccc(C(=O)NNC(=S)NC(=O)c2ccccc2)cc1 do in these assays?
RPL19A TOR yeast: 108; Efflux pump mplx: 0; AGP1 TOR yeast: 113; LAP4 TOR yeast: 152*; CIT2 TOR yeast: 100; MEP2 TOR yeast: 94; Yeast autofluor: 1

What do the screens show for `C#CCOCCOCCOCCNc1nc(N2CCN(C(=O)CCCCCCCCCCNC(=O)[C@@H](CCSC)n3cc(CCO)nn3)CC2)nc(N2CCN(C(=O)CCCCCCCCCCNC(=O)[C@H](CCC(=O)O)n3cc(CCCCCN)nn3)CC2)n1`?
RPL19A TOR yeast: 93; Efflux pump mplx: 0; AGP1 TOR yeast: 102; LAP4 TOR yeast: 99; CIT2 TOR yeast: 97; MEP2 TOR yeast: 109

How did CCOC(=O)c1c(C)oc2c1c(C(c1ccncc1)N1CCOCC1)c(O)c1ccccc12 (configuration not stated) do in these assays?
RPL19A TOR yeast: 89; Efflux pump mplx: 0; LAP4 TOR yeast: 185*; CIT2 TOR yeast: 92; MEP2 TOR yeast: 93; Yeast autofluor: 2.6

How did O=C1C(Cl)=C(Nc2ccccc2O)C(=O)N1c1ccccc1 do in these assays?
RPL19A TOR yeast: 98; Efflux pump mplx: 0; AGP1 TOR yeast: 104; LAP4 TOR yeast: 115; CIT2 TOR yeast: 102; MEP2 TOR yeast: 107; Yeast autofluor: 0.1

Results for COc1ccc(N2CCN(Cc3csc(C)c3-c3ccc(C)cc3)CC2)cc1 ?
RPL19A TOR yeast: 102; Efflux pump mplx: 0; AGP1 TOR yeast: 97; LAP4 TOR yeast: 101; CIT2 TOR yeast: 102; MEP2 TOR yeast: 108

How did O=C(CNC(=O)C1CC(=O)N(c2cccc3ccccc23)C1)Nc1ccccc1Br (configuration not stated) do in these assays?
RPL19A TOR yeast: 95; Efflux pump mplx: 0; AGP1 TOR yeast: 99; LAP4 TOR yeast: 97; CIT2 TOR yeast: 101; MEP2 TOR yeast: 96

How did CCc1ccc(NC(=O)C(C)Sc2nc(-c3ccco3)c(C#N)c(=O)[nH]2)cc1 (configuration not stated) do in these assays?
RPL19A TOR yeast: 95; Efflux pump mplx: 0; AGP1 TOR yeast: 102; LAP4 TOR yeast: 100; CIT2 TOR yeast: 102; MEP2 TOR yeast: 103

How did C#CCOCCOCCOCCNc1nc(N2CCN(C(=O)CCCCCCCCCCNC(=O)[C@H](CCCCN)n3cc(CCO)nn3)CC2)nc(N2CCN(C(=O)CCCCCCCCCCNC(=O)[C@H](CCCCN)n3cc(C[C@@H](C)CC)nn3)CC2)n1 do in these assays?
RPL19A TOR yeast: 76; Efflux pump mplx: 0; AGP1 TOR yeast: 100; LAP4 TOR yeast: 161*; CIT2 TOR yeast: 101; MEP2 TOR yeast: 105; LAP4 cherry2: 119; MEP2 cherry2: 152*; RPL19A GFP CP2: 94; CIT2 GFP CP2: 111; AGP1-GFP pick2: 110; Yeast autofluor: 0.31

How did O=C(Nc1ccc(F)cc1F)C1CCN(S(=O)(=O)c2cccnc2)CC1 do in these assays?
RPL19A TOR yeast: 102; Efflux pump mplx: 0; AGP1 TOR yeast: 99; LAP4 TOR yeast: 97; CIT2 TOR yeast: 99; MEP2 TOR yeast: 96

Results for COc1cc(C(O)P(=O)(OCC(C)C)c2ccc(N(C)C)cc2)cc(OC)c1OC (configuration not stated) ?
RPL19A TOR yeast: 97; Efflux pump mplx: 0; AGP1 TOR yeast: 103; LAP4 TOR yeast: 107; CIT2 TOR yeast: 101; MEP2 TOR yeast: 103

What do the screens show for `CCOP(=O)(OCC)C(Nc1cccc([N+](=O)[O-])c1)c1ccc(OC)cc1` (configuration not stated)?
RPL19A TOR yeast: 58; Efflux pump mplx: 0; AGP1 TOR yeast: 40; LAP4 TOR yeast: 99; CIT2 TOR yeast: 94; MEP2 TOR yeast: 138; LAP4 cherry2: 100; MEP2 cherry2: 102; RPL19A GFP CP2: 101; CIT2 GFP CP2: 109; AGP1-GFP pick2: 102

What do the screens show for `O=[N+]([O-])c1cc(Cl)cc(/C=N\Nc2ccccn2)c1O`?
RPL19A TOR yeast: 52; Efflux pump mplx: 0; AGP1 TOR yeast: 46; LAP4 TOR yeast: 147; CIT2 TOR yeast: 74; MEP2 TOR yeast: 122; LAP4 cherry2: 179*; MEP2 cherry2: 192*; RPL19A GFP CP2: 82; CIT2 GFP CP2: 165*; AGP1-GFP pick2: 84; Yeast autofluor: 2.7

How did Cc1ccc2c(c1)N(C(=O)CCC(=O)NCCN1CCOCC1)CCO2 do in these assays?
RPL19A TOR yeast: 109; Efflux pump mplx: 0; AGP1 TOR yeast: 107; LAP4 TOR yeast: 97; CIT2 TOR yeast: 108; MEP2 TOR yeast: 92

How did O=C(/C=C/c1ccccc1)OCCN1C(=O)c2ccccc2C1=O do in these assays?
RPL19A TOR yeast: 102; Efflux pump mplx: 0; AGP1 TOR yeast: 99; LAP4 TOR yeast: 101; CIT2 TOR yeast: 94; MEP2 TOR yeast: 105

Results for CCc1cc(C(=O)Nc2nc(-c3ccccn3)cs2)sc1C ?
RPL19A TOR yeast: 88; Efflux pump mplx: 0; AGP1 TOR yeast: 70; LAP4 TOR yeast: 208*; CIT2 TOR yeast: 78; MEP2 TOR yeast: 99; LAP4 cherry2: 156*; MEP2 cherry2: 114; RPL19A GFP CP2: 103; CIT2 GFP CP2: 111; AGP1-GFP pick2: 91; Yeast autofluor: 0.5
